Compound activity as filed in PubChem BioAssay.
ELG1 genotoxic: qHTS screen for small molecules that induce genotoxicity in human embryonic kidney (HEK293T) cells expressing luciferase-tagged ELG1. HEK293T ELG1-luciferase reporter, luminescence, 16 h. Potency, µM (top dose mostly 46 µM), without a hit: at the highest dose activity change, positive = activation, actives largely listed as activators. 330,000 tested, 1.3% active; note: % of control where 0% means no effect; nearly all actives have a fitted effect of over 60% in size
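Genotoxicity was scored as increased ELG1-luciferase reporter signal, measured by ONE-Glo luminescence (30 min, room temperature). Compound or vehicle exposure of the HEK293T reporter cells lasted 16 hr at 37°C.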
ELG1 repair inh: qHTS screen for small molecules that inhibit ELG1-dependent DNA repair in human embryonic kidney (HEK293T) cells expressing luciferase-tagged ELG1. 330,000 tested, 2.3% active. Potency, µM (series often up to 46.1 µM), for the others: at the highest dose activity change, negative = inhibition, hits mostly inhibitors. HEK293T ELG1-luciferase reporter, luminescence, 16 h; DNA damage induced by 5-fluorouridine. AID 504467, 2011; note: % is set by controls: 0 for no effect and ±100 for the full control effect; nearly all actives have a fitted effect of over 55% in size
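DMSO vehicle served as the neutral condition. Each well held 2,000 cells given 5-fluorouridine plus compound; after 16 hr at 37 °C/5% CO2, ONE-Glo was added and luciferase measured 30 min later.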
SMN2 splice up: qHTS Assay for Enhancers of SMN2 Splice Variant Expression. HEK293 SMN2-luciferase splicing reporter, luminescence, 30-36 h. Potency, µM (doses to about 46.1 µM), for inactives: at the top dose activity change, positive = activation, usual class: activators. 210,000 tested, 2.8% active. AID 1458, 2008; note: % of control where 0% means no effect; nearly all actives have a fitted effect of over 55% in size
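HEK293 cells carry an SMN2 […]–luciferase reporter in which exon 7 inclusion puts luciferase in frame. Cells were plated 10-12 h before compound addition, then incubated 30-36 h at 37C. ONE-Glo luminescence was read; sodium butyrate at 4.5 mM final served as control.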
Rab9 promoter act: qHTS Assay for Rab9 Promoter Activators; Huh7 Rab9 promoter-luciferase reporter, luminescence, 24 h; Potency, µM (top dose mostly 9.22 µM), for the others: top-dose activation, negative = inhibition, actives largely listed as activators; AID 485297, 2010; 320,000 tested, 2.8% active; note: % of control where 0% means no effect; nearly all actives have a fitted effect of over 60% in size
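Promoter activation is measured as luciferase luminescence in Huh7 cells stably transfected with a Rab9 promoter–luciferase construct, following 24 h compound exposure at 37 °C and 10 min reagent incubation at ambient temperature.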
FLuc counter: qHTS profiling assay for firefly luciferase inhibitor/activator using purifed enzyme and Km concentrations of substrates (counterscreen for miR-21 project); Luciferin 4-monooxygenase (Photinus pyralis), P08659; purified FLuc, Km substrates, luminescence inhibition; Potency, µM (doses to about 57.5 µM), without a hit: at the highest dose activity change, negative = inhibition, most hits filed as inhibitors; 360,000 tested, 6.9% active;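 note: plate controls were vehicle for no effect and reference inhibitor for full effect; nearly all actives have a fitted effect of over 55% in size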
Target sequence (P08659 whole entry, looked up): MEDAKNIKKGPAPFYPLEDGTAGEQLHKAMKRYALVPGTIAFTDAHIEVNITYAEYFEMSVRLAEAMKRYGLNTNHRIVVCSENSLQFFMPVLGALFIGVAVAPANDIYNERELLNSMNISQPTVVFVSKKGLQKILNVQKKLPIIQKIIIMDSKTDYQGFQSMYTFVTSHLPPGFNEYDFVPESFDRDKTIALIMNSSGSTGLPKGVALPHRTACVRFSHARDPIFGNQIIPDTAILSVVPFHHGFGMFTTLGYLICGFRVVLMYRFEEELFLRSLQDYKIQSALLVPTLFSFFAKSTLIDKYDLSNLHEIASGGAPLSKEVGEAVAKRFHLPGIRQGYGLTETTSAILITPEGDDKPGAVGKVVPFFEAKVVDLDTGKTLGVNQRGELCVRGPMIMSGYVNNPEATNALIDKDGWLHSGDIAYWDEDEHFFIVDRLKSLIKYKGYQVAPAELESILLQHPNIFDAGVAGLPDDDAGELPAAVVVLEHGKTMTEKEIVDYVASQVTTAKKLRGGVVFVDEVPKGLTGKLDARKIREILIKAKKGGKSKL
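Purified P. pyralis luciferase (10nM final) with 10uM D-luciferin and 10uM ATP (Km levels) in 50mM Tris acetate pH 7.5, 10mM Mg acetate, 0.01% Tween-20, 0.05% BSA; qHTS 6-point titration, ~60 µM downward; luminescence read.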
NPC1 prom act: qHTS Assay for NPC1 Promoter Activators. Huh7 NPC1 promoter luciferase reporter, 24 h. 320,000 tested, 2.4% active. Potency, µM (doses to about 9.22 µM), inactives show at the highest dose activation, most hits filed as activators; note: % of control where 0% means no effect; nearly all actives have a fitted effect of over 60% in size
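NPC1 promoter–luciferase Huh7 cells; 24 h compound; luminescence.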
Numbers without * were called inactive; ? = inconclusive; nt = not tested or not shown; [ ] = another dose, or the depositor's remark. An excerpt weighted towards active compounds, which were near 9.3% of everything screened. Calls come from the whole dose curve; as a rule, active = well fitted curve in the direction sought with a large enough effect; inconclusive = small, poorly fitted or top-dose-only effect, or another doubt; inactive = no such curve, though single readings can be large; an effect the other way counts as inactive or inconclusive. Potency is the fitted concentration of half-maximal effect.

SMILES | ELG1 genotoxic | ELG1 repair inh | SMN2 splice up | Rab9 promoter act | FLuc counter | NPC1 prom act
Cc1ccc(C(=O)N2CCCCC2)cc1S(=O)(=O)N1CCCCCC1 | -1% | 3% | nt | -1% | 2% | 0%
COc1cc(CNc2ccc(N3CCCC3)cc2)cc(Cl)c1OC | 3% | 13% | -37% | 14% | 9.5µM* | 1%
O=C(COc1ccc(C(=S)N2CCCC2)cc1)Nc1ccc(F)cc1 | -4% | -14% | nt | 2% | 1% | -3%
O/N=C1/CC/C(=N\O)c2nn(-c3ccccc3)nc21 | 11% | -7% | ? | 24% | ? | 18%
O=C(Nc1cccc(NC(=O)c2ccc3c(c2)OCO3)c1)c1ccccc1 | -2% | ? | 11% | 1% | ? | 7%
COc1cc(C(C(=O)NC2CCCC2)N(C(=O)Cc2cccs2)C2CC2)cc(OC)c1OC (stereo unspecified) | -1% | -12% | -6% | 14% | 0% | 0%
CN(c1ccccc1)S(=O)(=O)c1ccc(Cl)nc1 | 0% | 9% | 22% | -1% | -1% | -6%
Cc1ccc(Cl)cc1N1CCN(S(=O)(=O)c2ccc3c(c2)CC(C)N3C(=O)C2CCC2)CC1 (stereo unspecified) | nt | nt | nt | nt | -9% | nt
Cc1cccc(S(=O)(=O)c2cn(Cc3ccccc3)c3cc(N4CCCCC4)c(F)cc3c2=O)c1 | nt | nt | nt | nt | -1% | nt
COc1ccc(Nc2cc(C(=O)NCCCOC(C)C)c3ccccc3n2)c(OC)c1 | -8% | ? | nt | -3% | ? | 1%
COc1ccc(OCc2cc(C(=O)N(Cc3nccn3C)C(C)C)no2)c2ccccc12 | 13% | ? | nt | 3.2µM* | 13µM* | ?
c1ccn(-c2ccc(-c3ccn[nH]3)cc2)c1 | 18% | ? | ? | ? | 11µM* | ?
Cc1ccc(-c2nc(N=Nc3ccc(O)cc3)n[nH]2)cc1 | 2% | ? | 25µM* | -9% | 8.5µM* | 5%
Cc1ccc(N(C)S(=O)(=O)c2ccc3[nH]c(=O)ccc3c2)cc1 | nt | nt | nt | nt | 8.5µM* | nt
COc1ccc(S(=O)(=O)N2CCOCC2)cc1NC(=O)CN1C(=O)NC2(CCCC2)C1=O | 0% | 8% | nt | 4% | -2% | -2%
c1ccc(-c2nnc(-c3ccccc3)nn2)cc1 | ? | ? | nt | 1.3µM* | 0.38µM* | 3.2µM*
O=C(N/N=C\c1ccc2c(c1)OCO2)c1ccco1 | 15µM* | ? | nt | 1.8µM* | 8.5µM* | 3.2µM*
NC(=Nc1ccccc1)NC(=O)c1nc(Cl)c(N)nc1N | nt | nt | 14µM* | ? | nt | ?
CCOc1ccc(-n2c(C)c(C(=O)O)c3cc(OC)ccc32)cc1 | -10% | ? | nt | 10%[1.84 µM] | 6% | 2%
S=c1[nH]nc(-c2cc(-c3ccccc3)n[nH]2)n1/N=C/C=C/c1ccco1 | 5% | 3% | nt | 0% | 13µM* | -3%
O=C(Nc1ccc(Cl)cn1)c1ccc(Oc2ccccc2)cc1 | ? | ? | nt | 2.2µM* | 3.4µM* | 1.3µM*
CCn1c(SCC(=O)Nc2ccc(C(C)=O)cc2)nc2c([nH]c3ccccc32)c1=O | 16µM* | ? | nt | 19% | 3% | -1%
COC(=O)c1ccc(Cn2nnc3sc4c(c3c2=O)CCCC4)cc1 | nt | nt | 7% | nt | -1% | nt
CCOC(=O)C(C(C)C)C(N)Cc1ccc(F)cc1 (stereo unspecified) | -7% | 5% | -13% | 13% | -16% | 0%
CCC1=Nc2ccccc2-c2nnc(SC)nc2O1 | -8% | -8% | 2µM* | 3% | -2% | -5%
SMILES | ELG1 genotoxic | ELG1 repair inh | SMN2 splice up | Rab9 promoter act | FLuc counter | NPC1 prom act
Cc1cc(C)c(S(=O)(=O)Nc2ccc(N(C)C)cc2)c(C)c1-n1cnnn1 | 4% | 20% | nt | 6% | -3% | -1%
CCOc1ccc(/C=C2\C(=O)c3ccccc3OC2c2ccccc2)cc1 (stereo unspecified) | 0% | 5% | -23% | -2% | ? | 1%
COCCn1c(C)cc(C(=O)COC(=O)c2ccccc2Br)c1C | 0.21µM* | ? | nt | -11% | 0.095µM* | -7%
Cc1cc(=O)oc2cc(OCC3CC(c4ccc(Cl)cc4)=NO3)ccc12 (stereo unspecified) | 4% | ? | 5% | -7% | ? | -2%
O=C(c1cc(-c2ccc(O)cc2)on1)N1CCCCCC1 | ? | ? | nt | 2.5µM* | 13µM* | 1.3µM*
O=C(CN1C(=O)S/C(=C\c2cccs2)C1=O)Nc1ccc(C(=O)O)c(O)c1 | -1% | ? | nt | 8% | 24µM* | 1%
CCOc1ccc2oc(C(=O)O)c(C)c2c1 | 9% | ? | nt | 22% | ? | 18%
CCN1C(=O)c2cccc3c(NC(=O)c4ccc(S(=O)(=O)N(C)C)cc4)ccc1c23 | 16% | 9% | 13µM* | -6% | -8% | -5%
O=C(CCc1nnc(C2CCCCC2)o1)NCCCOc1cccnc1 | 3% | -1% | nt | 1% | 5% | 2%
Cc1cc(OCc2cc(C(=O)N(C)C(C)c3ccccn3)no2)cc(C)c1Cl (stereo unspecified) | ? | ? | nt | ? | 19µM* | ?
N#Cc1cnc2nc(SCc3ccccc3)nn2c1 | ? | ? | nt | ? | -17% | 1.4µM*
Cc1cccc(-n2cc(-c3ccccc3)c3c(N4CCOCC4)ncnc32)c1 | -11% | 18µM* | -14% | 4% | 0% | -2%
O=C(CSc1nc2ccccc2[nH]1)c1ccccc1F | ? | ? | nt | 1.6µM* | 8.5µM* | 1.4µM*
COc1ccc(-c2cc([C@H](O)C3CCCCN3)c3ccccc3n2)cc1 (stereo partly specified) | nt | nt | -4%[9.22 µM] | nt | nt | nt
CO[C@]1(NC(=O)[C@H](C(=O)O)c2ccc(O)cc2)C(=O)N2C(C(=O)O)=C(CSc3nnnn3C)CO[C@H]21 | nt | nt | 2%[20.6 µM] | nt | nt | nt
